Results reported in PubChem BioAssay AID743446 (Broad Institute, 2014).
Measured potencies and affinities stand elsewhere. Values without a mark were called inactive. No rule for the calls is given here.

Assay: HEK293 cell cytotoxicity, dose response, cytotoxicity control, plate reader, cherry-picked samples (AID 743446)
Settings: hits give low values; at 26 µM unless noted

Compound	max activity
COc1ccc(-n2sc3ccc(F)cc3c2=O)cc1	-22.4% [at 0.05 µM]
Cc1cc(C)n2c(Nc3ccc4c(c3)OCCO4)c(-c3cc4ccccc4o3)nc2n1	52.8%
C[C@@H]1CN([C@@H](C)CO)C(=O)c2cc(NS(C)(=O)=O)ccc2O[C@@H](C)CCCCO[C@@H]1CN(C)Cc1ccc(C(F)(F)F)cc1	-12.9% [at 0.1 µM]
CCOc1ccc(-c2cnc3ccccc3n2)cc1	16.5% [at 0.38 µM]
CCc1nnc(NC(=O)CSc2nnc3ncccn23)s1	33.7%
CC(=O)c1ccc(S(=O)(=O)N2CCC(NC(=O)Nc3cccc(F)c3)CC2)cc1	28.3% [at 3 µM]
Cc1ccc(C)c(S(=O)(=O)N(C(=O)c2ccncc2)c2ccc(OC(=O)c3ccncc3)cc2)c1	13.7%
O=C(Nc1ccc(N2CCOCC2)cc1)c1cnccn1	-6.24% [at 3 µM]
C[C@H](CO)N1C[C@H](C)[C@H](CN(C)C(=O)Nc2ccc(F)cc2)OCCCC[C@H](C)Oc2ccc(NC(=O)Nc3ccc(F)cc3)cc2C1=O	17% [at 1.5 µM]
CCCCC(=O)N(C)c1c(C)nc2ccc(C(=O)N3CCCCC3)cn12	-12.7% [at 12 µM]
COc1ccc(CC(=O)Nc2cccc(-c3nnc(-c4cccc(C)c4)o3)c2)cc1OC	-27%
CCCNC(=O)N1[C@H](C#N)[C@H](c2ccc(C#Cc3ccc(F)cc3)cc2)[C@H]1CO	-37%
